Screening results (PubChem BioAssay)
Compounds with a hit are over-represented: about 2.4% of the library has one in this group of screens.
INS promoter inh = TRM-6 insulin promoter activity inhibition | TRM-6 cells (human fetal islet line), insulin promoter-eGFP reporter, imaging; reporter expression induced with tamoxifen | inhibition, % at 2 µM | 0.9% of 130,000 active;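 active = inhibition above the mean plus 3 SD, with well images judged a real hit on visual review, cut at about 60% in these data, passing the limit was not always enough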
S1P3 antag = S1P3 (human) receptor antagonism; AID 485; 0.27% of 170,000 active; inhibition, % at 4.98 µM; CHO S1P3 NFAT-BLA reporter, FRET fluorescence, antagonist mode;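 active = inhibition above the plate cutoff, the mean inhibition of test wells on that plate plus 3 SD, cut at about 28% in these data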;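 also: cells challenged with S1P at its EC80 of 0.8 µM; blue over green emission ratio from cleaved BLA substrate after 4 h stimulation; 0% = S1P-stimulated wells and 100% = unstimulated DMSO-only wells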
Target sequence (Q99500 whole entry, looked up): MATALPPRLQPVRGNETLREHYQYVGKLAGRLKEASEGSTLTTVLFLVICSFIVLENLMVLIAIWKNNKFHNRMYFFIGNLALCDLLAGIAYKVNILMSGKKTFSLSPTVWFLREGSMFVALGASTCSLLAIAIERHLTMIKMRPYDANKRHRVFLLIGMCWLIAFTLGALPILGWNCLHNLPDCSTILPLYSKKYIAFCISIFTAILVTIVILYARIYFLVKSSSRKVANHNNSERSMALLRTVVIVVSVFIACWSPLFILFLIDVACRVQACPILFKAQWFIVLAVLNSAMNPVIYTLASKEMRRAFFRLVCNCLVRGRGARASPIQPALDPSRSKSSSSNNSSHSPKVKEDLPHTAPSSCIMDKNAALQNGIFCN
PGE2 EP2 inh = inhibitors of human EP2 prostaglandin E2 receptor. 0.52% of 260,000 active. inhibition, % at 25 µM. AID 1422. C6 glioma cells expressing human EP2, cAMP TR-FRET; cells stimulated with saturating PGE2;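 active = percent inhibition above 40 after rounding to a whole number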;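 also: rat C6 glioma host cells with rolipram phosphodiesterase inhibitor present; the protocol text gives 20 µM as final concentration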
S1P4 ag = agonists of human S1P4 receptor | O95977 | S1P4-expressing cell line, agonist reporter assay | activation, % at 4.98 µM | 0.35% of 220,000 active; in the data active = activation above about 11%;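 also: 0% = DMSO vehicle and 100% = reference agonist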
S1P4 antagonist = blocks the human S1P4 receptor | O95977 | S1P4-expressing cells, antagonist mode, reporter read-out | inhibition, % at 4.98 µM | 0.26% of 220,000 active; in the data active = inhibition above about 29%;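 also: 0% = wells stimulated with agonist and 100% = vehicle wells without agonist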
EP2 mod = modulators of human EP2 prostaglandin E2 receptor. P43116. EP2-expressing cells, cAMP HTRF FRET, PGE2 co-stimulation. induction, % at 25 µM. 0.83% of 260,000 active. AID 940;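 active = compounds whose cAMP rise, as percent of the full-agonist control response, exceeds 60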;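 also: rat C6 glioma line stably carrying human EP2 under a CMV promoter; the protocol text gives 20 µM as final concentration; 100% = response of wells given 1 µM PGE2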
An asterisk follows results filed as active; / = no result given; ! = not confirmed by another sample.

SMILES	INS promoter inh	S1P3 antag	PGE2 EP2 inh	S1P4 ag	S1P4 antagonist	EP2 mod
Cc1ccc(C(c2nnnn2C2CCCCC2)N2CCSCC2)cc1 (stereo unspecified)	/	/	16	/	/	7
CNc1nc(OC)nc(N2CCOCC2)n1	-110	66*	23	3	-6	18
Cc1nc(C)c(-c2csc(Nc3cccnc3)n2)s1	87*	-3	9	-1	-34	-9
O=C1CCCN1c1ccc(S(=O)(=O)Nc2ccccc2N2CCOCC2)cc1	/	/	9	/	/	-30
Cc1ccc(/C=N/Nc2cccc(C(=O)O)c2)s1	18	-8	9	0	9	-28
CCOP(=O)(C1=C(O)C(=O)C(C(C)(C)C)=CC1=O)c1ccccc1 (stereo unspecified)	67*	3	6	1	-7	8
COc1ccc(C(=O)C2CCN(S(=O)(=O)c3ccc(OC)cc3)CC2)cc1	/	/	14	/	/	-123
NC(=O)CC(NC(=O)c1ccc(Br)cc1)c1ccc(NCc2ccc(F)c(F)c2)c([N+](=O)[O-])c1 (stereo unspecified)	/	/	43*	/	/	-16
CC(=O)Nc1ccc(Nc2cc(-c3ccccc3)nc3ncnn23)cc1	-14	-8	9	0	-29	-15
Cc1ccc(NC(=O)Nc2ccc3c(c2)N(C)C(=O)CS3)cc1C	/	/	23	0	-20	-81
CCOc1ccc2[nH]c(=O)c(CN(Cc3nnnn3C3CCCCC3)C3CCCC3)cc2c1	/	/	15	/	/	38
COC(=O)c1[nH]c2ccccc2c1NC(=O)CN1CCN(C(=O)c2ccco2)CC1	91*	-1	17	-1	-8	-2
CN1[C@@H](C(=O)Nc2cccc(O)c2)C[C@@H](c2ccc(F)cc2)NS1(=O)=O	/	/	/	/	/	-46
Nc1nc2c(Cl)c(Cl)ccc2s1	/	/	61*	/	/	-84
CCC(c1nnnn1C(C)(C)CC)N(CCN1CCOCC1)Cc1cc2c(C)cc(C)cc2[nH]c1=O (stereo unspecified)	/	/	10	/	/	0
O=C(NCCN1CCOCC1)C(=O)Nc1cccc(C(F)(F)F)c1	/	/	6	/	/	-2
CCn1cc(C(=O)N[C@@H](C)Cn2nnc3ccccc32)c(C)n1	/	/	3	/	/	-22
COc1ccc(-c2nc3ccccc3s2)cc1O	86*	-10	29	1	-29	-43
Cc1ccc(-c2nc(CNC(=O)c3ccnn3C(C)C)no2)cc1	/	/	8	/	/	-60
Cc1cc2cc3c(cc2nc1SCC(=O)Nc1ccccc1F)OCO3	/	/	15	/	/	11
CCc1ccc2[nH]c3nc(C)cc(C)c3c(=O)c2c1	81*	5	8	0	-14	13
O=C(Cn1sc2ccccc2c1=O)NC12CC3CC(CC(C3)C1)C2	/	/	132*	0	15	-50
COc1cc(S(=O)(=O)N(Cc2ccc(C)cc2)Cc2ccco2)ccc1-n1cnnn1	-6	/	2	-3	-8	26
COc1ccc(Nc2nnc(Cc3ccccc3)c(=O)[nH]2)c(OC)c1	86*	/	1	3	-32	-34
Cc1cc2cc3c(cc2nc1SCC(=O)N1c2ccccc2CC1C)OCO3 (stereo unspecified)	-431	/	6	-1	-2	21
SMILES	INS promoter inh	S1P3 antag	PGE2 EP2 inh	S1P4 ag	S1P4 antagonist	EP2 mod
CN1CCCC[C@@H]1CCN1c2ccccc2Sc2ccc(S(C)=O)cc21 (stereo partly specified)	/	/	44*	/	/	13
CC(=O)Nc1nc(-c2ccc([N+](=O)[O-])cc2)cs1	8	-3	6	-1	-3	-11
COc1ccc(-n2nnnc2SCC(=O)N(C2CCCCC2)C2CCCCC2)cc1OC	/	/	16	/	/	69*
CC1(C)CC(=O)C2=C(C1)OC1=C(C(=O)CC(C)(C)C1)C2c1ccc(O)cc1O	43	-20	98*	1	6	-39
Cc1cccc2cc(CN(CCCN3CCOCC3)C(=O)NCc3ccccc3)c(=O)[nH]c12	/	/	8	/	/	-23
Cc1ccc(NC(=O)CSc2nnc(-c3ccco3)n2C)cc1C	/	/	7	/	/	-39
O=C(O)[C@@H](Br)[C@@H](Br)c1ccccc1[N+](=O)[O-]	/	/	41*	/	/	29
O=c1c(C(c2ccccc2)c2c(O)sc3ccccc3c2=O)c(O)sc2ccccc12	80*	/	/	0	-14	-3
CN(C)S(=O)(=O)c1ccc(-c2csc(N/N=C/c3ccc(O)cc3)n2)cc1	/	7	104*	-1	1	-56
COc1cccc2c1C(=O)c1c(O)c3c(c(O)c1C2=O)C[C@](O)(C(=O)CO)C[C@@H]3O[C@@H]1C[C@H](N)[C@@H](O)[C@H](C)O1	/	/	40*	/	/	31
CCc1ccc2[nH]c(=O)c(CN(CC3CCCO3)C(=S)NC3CCCCC3)cc2c1 (stereo unspecified)	/	/	10	/	/	82*
O=c1oc2ccccc2n1CCCCCn1c(=O)oc2ccccc21	/	-14	14	-1	1	-17
COc1cc2c(cc1O)[C@@H](c1cc(O)c(O)c(OC)c1)[C@](O)(C(=O)O)[C@@H](CO)[C@@H]2O	/	/	54*	/	/	7
CCCC(=O)Nc1cc(NC(=O)c2ccco2)ccc1OC	/	/	16	/	/	1
CC(C)N(C(=O)Cn1c(SCC(=O)NCc2ccc3c(c2)OCO3)nc2ccccc21)C(C)C	-160	/	5	0	-15	8
CC(C)Oc1ccc(C2(C)N=C(O)N=C2O)cc1 (stereo unspecified)	/	/	9	/	/	-17
Cc1ccc(N2CCCC2=O)cc1S(=O)(=O)NC1C2CCCCC21 (stereo unspecified)	/	/	6	/	/	-61
Cc1ccc(NC(=O)C(=O)NCc2cccnc2)cc1Cl	/	/	9	/	/	-47
Cc1cccc(-c2nnc3n2N=C(c2ccccc2)CS3)c1	/	/	5	0	0	63*
COc1cccc(-c2nnc(SCC(=O)N3c4ccccc4Sc4ccccc43)o2)c1	/	/	9	/	/	-70
CCNC(=O)Nn1c(-c2ccccc2)nc2ccccc2c1=O	-23	/	8	0	7	7
O=C1c2ccccc2C(=O)c2c(NC3CCCCC3)ccc(Nc3ccc(S(=O)(=O)O)cc3)c21	/	/	71*	/	/	-15
O=C(Cc1n[nH]c(=O)c2ccccc12)OCC(=O)N(Cc1ccccc1)Cc1ccccc1	/	-6	8	0	0	63*
c1ccc(B2OC[C@@H]3OB(c4ccccc4)O[C@H]([C@@H]4COB(c5ccccc5)O4)[C@H]3O2)cc1	/	/	41*	/	/	13
CCCN(Cc1ccccc1)C(=S)Nc1ccc(C(C)=O)cc1	-33	-7	5	0	4	-2
SMILES	INS promoter inh	S1P3 antag	PGE2 EP2 inh	S1P4 ag	S1P4 antagonist	EP2 mod
Cc1ccc(S(=O)(=O)N[C@H](C(=O)Oc2ccc3c(C(F)(F)F)cc(=O)oc3c2)c2ccccc2)cc1	/	/	17	1	41*	-3
Cc1nc2sc3c(c2c2nn(CC(=O)N4CCNC(=O)C4(C)C)c(=O)n12)CCC(C)C3 (stereo unspecified)	/	/	/	/	/	-23
Cn1c(=O)c2nc(NCc3ccccc3)cnc2n(C)c1=O	/	28	/	1	8	65*
COc1ccc(CN2CCN(C(=O)CC(C)C)CC2)cc1OC	-13	3	12	-1	-15	20
CC(C)(C)NCC(O)c1ccc(O)c(CO)c1 (stereo unspecified)	/	/	14	/	/	78*!
c1ccc(-n2c3ccccc3c3ccccc32)cc1	/	-2	13	0	-13	64*
CN(Cc1ccccc1)Cn1nc2c3ccccc3ncn2c1=O	/	/	6	/	/	-28
